According to PubChem BioAssay (Tox21):
Activity calls are given as the source filed them. Where a call stands in place of a potency, no number is given. Unless noted, calls follow the shape of the dose curve; as a rule, active = well fitted curve in the direction sought with a large enough effect in the repeat runs; inconclusive = weak or mixed curves; inactive = no such curve, though single readings can be large; an effect the other way counts as inactive or inconclusive.

Tests used:
[1] = qHTS assay to identify small molecule antagonists of the thyroid receptor (TR) signaling pathway - cell viability counter screen (AID 743064); also: nearly all actives have a fitted effect of over 50% in size; also: potency is read from the fitted curve at half-maximal effect
Summary of the method: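 GH3.TRE-Luc cells, 4 h pre-plating; cpd + T3 1 nM final; 37 °C 23.5 h; CellTiter-Fluor 30 min; fluorescence read.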

[2] = qHTS assay to identify small molecule antagonists of the thyroid receptor (TR) signaling pathway (AID 743065); also: nearly all actives have a fitted effect of over 55% in size; also: potency is read from the fitted curve at half-maximal effect
Summary of the method: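 GH3.TRE-Luc rat pituitary cells (two TREs driving luciferase) were dosed with compound, then stimulated with 1 nM T3 (final) for 23.5 h at 37 C. ONE-Glo luminescence was the read-out, with CellTiter-Fluor fluorescence as the cytotoxicity counter-screen.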

[3] = system: thyroid hormone receptor (rat, GH3 cells); experiment: qHTS assay to identify small molecule agonists of the thyroid receptor (TR) signaling pathway (AID 743066; calls by dose curve)
[4] = qHTS assay to identify small molecule antagonists of the estrogen receptor alpha (ER-alpha) signaling pathway using the BG1 cell line - cell viability counter screen (AID 743081);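 also: compound given together with 17beta-estradiol as the ER stimulus; nearly all actives have a fitted effect of over 45% in size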
[5] = qHTS assay to identify small molecule antagonists of the peroxisome proliferator-activated receptor gamma (PPARg) signaling pathway - cell viability counter screen (AID 743194); also: nearly all actives have a fitted effect of over 55% in size; also: potency is read from the fitted curve at half-maximal effect
Summary of the method: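 Cytotoxicity counter screen in PPARg-bla HEK293H cells, same wells as reporter assay. Compounds plus 50 nM rosiglitazone (final) for 17 h at 37 C, then viability read by CellTiter-Glo luminescence.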

[6] = qHTS assay for small molecule agonists of the antioxidant response element (ARE) signaling pathway (AID 743202; active = well fitted activation curve with a large enough effect in the signal ratio in the repeat runs, not every such curve was filed as active; inconclusive = weak or mixed curves, or effect the other way; inactive = no such curve, though single readings can be large or run the other way; the % refers to the signal ratio; also: potency is read from the fitted curve at half-maximal effect)
Summary of the method: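 HepG2 ARE-bla cells; 16 h treatment at 37 C; FRET-based beta-lactamase fluorescence read after 2 h substrate incubation at room temperature.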

[7] = qHTS assay for small molecule activators of the heat shock response signaling pathway - cell viability counter screen (AID 743209); also: nearly all actives have a fitted effect of over 50% in size
Summary of the method: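 HSE-bla HeLa; 1500 cells/well; overnight 37 C, 5% CO2; compound 5 h 37 C; LiveBLAzer B/G substrate 2.5 h RT; CellTiter-Glo 30 min RT; luminescence.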

[8] = target: Aromatase (Homo sapiens) (UniProt P11511); experiment: qHTS assay to identify aromatase inhibitors (AID 743083); also: nearly all actives have a fitted effect of over 55% in size; also: potency is read from the fitted curve at half-maximal effect
[9] = qHTS assay to identify aromatase inhibitors - cell viability counter screen (AID 743084);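 also: cells stimulated with testosterone during compound exposure; nearly all actives have a fitted effect of over 55% in size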; also: potency is read from the fitted curve at half-maximal effect
[10] = qHTS assay to identify small molecule that activate the aryl hydrocarbon receptor (AhR) signaling pathway - cell viability counter screen (AID 743086); also: nearly all actives have a fitted effect of over 45% in size; also: potency is read from the fitted curve at half-maximal effect
Summary of the method: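 HepG2-AhR-luc (HG2L7.5c1) cells, 4000/well, treated 24 h at 37 C with compound; viability measured as CellTiter-Fluor fluorescence after 30 min in the same wells as the luciferase read.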

[11] = target: Peroxisome proliferator-activated receptor gamma (Homo sapiens) (UniProt P37231); experiment: qHTS assay to identify small molecule agonists of the peroxisome proliferator-activated receptor gamma (PPARg) signaling pathway (AID 743094; active = well fitted activation curve with a large enough effect in the signal ratio in the repeat runs, not every such curve was filed as active; inconclusive = weak or mixed curves, or effect the other way; inactive = no such curve, though single readings can be large or run the other way; the % refers to the signal ratio)
Summary of the method: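 HEK293H PPARg-bla cells, 5 h settle at 37C/5% CO2; compound (DMSO) 17 h, 37C; B/G FRET substrate 1 h RT; fluorescence intensity read-out. qHTS format.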

[12] = target: Estrogen receptor (Homo sapiens) (UniProt P03372); experiment: qHTS assay to identify small molecule antagonists of the estrogen receptor alpha (ER-alpha) signaling pathway (AID 743069; active = well fitted curve in the direction sought with a large enough effect in the signal ratio in the repeat runs, not every such curve was filed as active; inconclusive = weak or mixed curves, or effect the other way; inactive = no such curve, though single readings can be large or run the other way; the % refers to the signal ratio; also: potency is read from the fitted curve at half-maximal effect)
Summary of the method: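 In this cell-based reporter format, GripTite HEK293 cells harbouring ER-alpha-UAS-bla were grown overnight with 2% charcoal-stripped FBS, dosed with DMSO-dissolved compounds, then challenged with 17beta-estradiol. After 18 hr at 37C, beta-lactamase activity was detected by FRET fluorescence.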

[13] = qHTS assay to identify small molecule antagonists of the estrogen receptor alpha (ER-alpha) signaling pathway using the BG1 cell line (AID 743080; calls by dose curve;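 also: BG1 cells stimulated with 17beta-estradiol alongside compound; nearly all actives have a fitted effect of over 25% in size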; also: potency is read from the fitted curve at half-maximal effect)
Summary of the method: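 BG1Luc4E2, endogenous ER-alpha, 4xERE-luc; 5 d charcoal-stripped FBS, phenol red free; 24 h plating; cpd + 17beta-estradiol 21.5 h, 37 C/5% CO2; CellTiter-Fluor viability 30 min, then ONE-Glo luciferase 30 min RT.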

[14] = target: Aryl hydrocarbon receptor (Homo sapiens) (UniProt P35869); experiment: qHTS assay to identify small molecule that activate the aryl hydrocarbon receptor (AhR) signaling pathway (AID 743085);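 also: HG2L7.5c1 human HepG2 liver cells with stably integrated DRE-driven firefly reporter; nearly all actives have a fitted effect of over 15% in size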
Summary of the method: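 Luminescence read-out: ONE-Glo reagent, 30 min at room temperature, in HG2L7.5c1 HepG2 reporter cells treated 24 h at 37C. Viability was measured beforehand by CellTiter-Fluor fluorescence after 30 min at 37C.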

[15] = qHTS assay for small molecule agonists of the antioxidant response element (ARE) signaling pathway - cell viability counter screen (AID 743203; calls by dose curve; also: nearly all actives have a fitted effect of over 55% in size; also: potency is read from the fitted curve at half-maximal effect)
Summary of the method: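 Luminescence read-out (CellTiter-Glo, 30 min at room temperature) measured cell viability in the same wells as the ARE beta-lactamase reporter. HepG2 ARE-bla cells were treated with compounds for 16 hrs at 37C/5% CO2.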

[16] = qHTS assay to identify small molecule antagonists of the estrogen receptor alpha (ER-alpha) signaling pathway - cell viability counter screen (AID 743074; calls by dose curve; also: nearly all actives have a fitted effect of over 45% in size)
[17] = target: Estrogen receptor (Homo sapiens) (UniProt P03372); experiment: qHTS assay to identify small molecule agonists of the estrogen receptor alpha (ER-alpha) signaling pathway (AID 743075; calls by dose curve; also: potency is read from the fitted curve at half-maximal effect)
[18] = qHTS assay for small molecule activators of the heat shock response signaling pathway (AID 743210; active = well fitted activation curve with a large enough effect in the signal ratio in the repeat runs, with a control signal flat, not every such curve was filed as active; inconclusive = weak or mixed curves; the % refers to the signal ratio;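 also: HeLa cells with beta-lactamase reporter driven by heat shock elements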)
Summary of the method: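 Following overnight attachment, HSE-bla HeLa cells received test compounds for 5 h at 37 C; beta-lactamase activity was then detected via FRET substrate fluorescence.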

[19] = target: Estrogen receptor (Homo sapiens) (UniProt P03372); experiment: qHTS assay to identify small molecule agonists of the estrogen receptor alpha (ER-alpha) signaling pathway using the BG1 cell line (AID 743079); settings: BG1Luc4E2 cells, ERE-luciferase agonist, 22 h; activation: at 70.3 µM (top of the series); also: nearly all actives have a fitted effect of over 20% in size; also: potency is read from the fitted curve at half-maximal effect
[20] = target: Peroxisome proliferator-activated receptor gamma (Homo sapiens) (UniProt P37231); experiment: qHTS assay to identify small molecule antagonists of the peroxisome proliferator-activated receptor gamma (PPARg) signaling pathway (AID 743191; calls by dose curve; also: nearly all actives have a fitted effect of over 30% in size; also: potency is read from the fitted curve at half-maximal effect)
Summary of the method: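 GeneBLAzer PPARg UAS-bla HEK293H cells, 5 h post-plating, exposed to compounds 17 h at 37C. LiveBLAzer B/G FRET substrate added for 1 h at room temperature; beta-lactamase reporter read by fluorescence intensity.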

Sequence of Aryl hydrocarbon receptor (Homo sapiens) (P35869 whole entry, looked up): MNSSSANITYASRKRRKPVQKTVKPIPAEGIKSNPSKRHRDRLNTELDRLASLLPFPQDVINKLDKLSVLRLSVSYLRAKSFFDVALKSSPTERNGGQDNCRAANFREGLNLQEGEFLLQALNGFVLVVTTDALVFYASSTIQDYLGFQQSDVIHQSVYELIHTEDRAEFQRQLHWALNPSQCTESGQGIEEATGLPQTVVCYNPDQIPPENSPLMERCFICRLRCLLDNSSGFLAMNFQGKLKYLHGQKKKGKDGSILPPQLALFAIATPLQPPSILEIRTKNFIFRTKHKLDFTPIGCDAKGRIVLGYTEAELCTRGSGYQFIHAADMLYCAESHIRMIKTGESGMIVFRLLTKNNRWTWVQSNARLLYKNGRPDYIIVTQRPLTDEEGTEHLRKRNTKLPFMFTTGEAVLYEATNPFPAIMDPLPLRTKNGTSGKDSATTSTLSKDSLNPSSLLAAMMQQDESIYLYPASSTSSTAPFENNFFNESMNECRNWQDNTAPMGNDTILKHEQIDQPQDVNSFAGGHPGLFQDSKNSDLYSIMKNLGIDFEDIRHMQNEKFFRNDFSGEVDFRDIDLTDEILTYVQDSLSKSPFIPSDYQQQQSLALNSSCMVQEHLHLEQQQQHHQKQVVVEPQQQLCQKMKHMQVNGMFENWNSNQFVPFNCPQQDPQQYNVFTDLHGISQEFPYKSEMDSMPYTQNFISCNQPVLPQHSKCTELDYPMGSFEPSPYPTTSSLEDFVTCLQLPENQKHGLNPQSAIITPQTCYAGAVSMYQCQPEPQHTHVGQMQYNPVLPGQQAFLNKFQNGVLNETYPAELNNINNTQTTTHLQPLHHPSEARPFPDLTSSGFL
Sequence of Aromatase (Homo sapiens) (P11511 whole entry, looked up): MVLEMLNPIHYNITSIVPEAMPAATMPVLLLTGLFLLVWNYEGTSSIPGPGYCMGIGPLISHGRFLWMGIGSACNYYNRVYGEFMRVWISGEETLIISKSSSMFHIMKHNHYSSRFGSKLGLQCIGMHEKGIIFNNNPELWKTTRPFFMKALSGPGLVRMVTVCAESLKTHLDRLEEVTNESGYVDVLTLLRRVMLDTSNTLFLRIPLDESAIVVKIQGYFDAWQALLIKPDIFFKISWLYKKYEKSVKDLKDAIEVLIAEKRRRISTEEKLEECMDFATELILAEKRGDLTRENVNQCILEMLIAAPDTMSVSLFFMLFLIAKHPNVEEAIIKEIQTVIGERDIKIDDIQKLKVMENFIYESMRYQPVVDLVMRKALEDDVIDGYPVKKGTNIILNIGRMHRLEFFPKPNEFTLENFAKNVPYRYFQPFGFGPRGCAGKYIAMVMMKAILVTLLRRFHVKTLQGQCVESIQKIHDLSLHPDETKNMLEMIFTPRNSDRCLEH
Sequence of Peroxisome proliferator-activated receptor gamma (Homo sapiens) (P37231 whole entry, looked up): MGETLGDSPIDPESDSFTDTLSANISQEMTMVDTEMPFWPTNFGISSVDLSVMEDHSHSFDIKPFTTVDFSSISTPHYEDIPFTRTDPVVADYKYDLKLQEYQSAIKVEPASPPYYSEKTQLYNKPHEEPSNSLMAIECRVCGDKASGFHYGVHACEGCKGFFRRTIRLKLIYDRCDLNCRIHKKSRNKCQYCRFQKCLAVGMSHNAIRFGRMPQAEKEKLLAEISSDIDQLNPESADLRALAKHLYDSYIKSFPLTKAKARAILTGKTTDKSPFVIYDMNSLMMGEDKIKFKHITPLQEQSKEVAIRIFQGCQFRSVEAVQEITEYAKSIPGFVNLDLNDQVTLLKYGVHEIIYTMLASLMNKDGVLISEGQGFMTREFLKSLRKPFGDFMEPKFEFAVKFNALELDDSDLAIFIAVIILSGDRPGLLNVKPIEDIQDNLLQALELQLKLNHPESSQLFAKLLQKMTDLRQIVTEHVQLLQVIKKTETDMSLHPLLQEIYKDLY
Sequence of Estrogen receptor (Homo sapiens) (P03372 whole entry, looked up): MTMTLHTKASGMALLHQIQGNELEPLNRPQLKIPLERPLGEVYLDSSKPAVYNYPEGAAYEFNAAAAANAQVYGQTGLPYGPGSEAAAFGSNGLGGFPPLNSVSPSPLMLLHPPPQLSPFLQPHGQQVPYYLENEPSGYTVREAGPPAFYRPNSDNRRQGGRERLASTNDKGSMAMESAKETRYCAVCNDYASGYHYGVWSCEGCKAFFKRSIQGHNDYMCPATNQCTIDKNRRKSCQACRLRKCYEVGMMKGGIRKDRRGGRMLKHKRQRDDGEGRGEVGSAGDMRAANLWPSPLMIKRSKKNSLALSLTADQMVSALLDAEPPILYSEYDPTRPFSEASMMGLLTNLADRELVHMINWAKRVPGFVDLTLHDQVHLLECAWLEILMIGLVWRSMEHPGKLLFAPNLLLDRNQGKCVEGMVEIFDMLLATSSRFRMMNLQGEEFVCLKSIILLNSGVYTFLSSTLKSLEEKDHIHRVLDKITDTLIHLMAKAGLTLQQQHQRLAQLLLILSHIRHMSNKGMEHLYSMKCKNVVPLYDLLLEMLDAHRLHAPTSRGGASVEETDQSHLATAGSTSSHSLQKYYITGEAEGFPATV

SMILES | Potency [1] | Potency [2] | outcome [3] | Potency [4] | Potency [5] | Potency [6] | Potency [7] | Potency [8] | Potency [9] | Potency [10] | Potency [11] | Potency [12] | Potency [13] | Potency [14] | Potency [15] | Potency [16] | Potency [17] | Potency [18] | Potency [19] | Potency [20]
C[C@@]12CCC[C@H]1[C@@H]1CC[C@H]3C[C@@H](O)CC[C@]3(C)[C@H]1CC2 | inactive | inactive | inactive | inactive | inactive | inactive | inactive | – | – | – | – | – | – | – | – | – | – | – | – | –
O=[N+]([O-])c1ccc(O/N=C/c2cc(Br)c(O)c(Br)c2)c([N+](=O)[O-])c1 | 10.8 µM (active) | 9.64 µM (active) | inactive | – | – | 8.59 µM (active) | inactive | inactive | inactive | inactive | inactive | – | – | – | – | – | – | – | – | –
CC(C)C[C@H](NC(=O)[C@H](CCc1ccccc1)NC(=O)CN1CCOCC1)C(=O)N[C@@H](Cc1ccccc1)C(=O)N[C@@H](CC(C)C)C(=O)[C@@]1(C)CO1 | 0.0422 µM (active) | 0.0298 µM (active) | – | inactive | – | 0.0668 µM (active) | inactive | 33.5 nM (active) | – | 47.3 nM (active) | – | 601 nM [inconclusive] (active) | 0.188 µM (active) | inactive | 3.76 µM (active) | – | – | – | – | –
O=C1c2ccccc2C(=O)c2c(O)c(O)cc(O)c21 | 54.5 µM (active) | – | inactive | – | inactive | – | inactive | inactive | 27.3 µM (active) | – | inactive | inactive | – | – | inactive | inactive | inactive | inactive | – | –
Cc1c(C)c2c(c(C)c1OC(=O)CCC(=O)OCCO)CC[C@@](C)(CCC[C@H](C)CCC[C@H](C)CCCC(C)C)O2 | 11.9 µM (active) | 23.7 µM (active) | – | inactive | 33.5 µM (active) | – | inactive | – | – | inactive | – | – | – | inactive | – | – | inactive | inactive | inactive | 15 µM (active)
O=C1Cc2ccccc2N1c1c(Cl)cccc1Cl | inactive | – | inactive | inactive | inactive | – | inactive | inactive | inactive | – | inactive | – | 68.6 µM (active) | inactive | inactive | inactive | 43.6 µM [inconclusive] (active) | inactive | 10.9 µM (active) | –
CN(C)CCC=C1c2ccccc2C=Cc2ccccc21 | 15 µM (active) | 26.6 µM (active) | – | inactive | inactive | – | inactive | inactive | inactive | inactive | inactive | – | inactive | – | inactive | inactive | inactive | – | inactive | –
CN1CCCC(n2nc(Cc3ccc(Cl)cc3)c3ccccc3c2=O)CC1 (stereo not drawn) | 21.1 µM (active) | 21.1 µM (active) | – | – | – | – | inactive | inactive | inactive | inactive | inactive | inactive | inactive | inactive | 29.8 µM (active) | inactive | inactive | inactive | inactive | –
CCCCCCCC/C=C\CCCCCCCCO | inactive | inactive | inactive | inactive | inactive | inactive | inactive | inactive | inactive | inactive | inactive | – | – | inactive | – | – | – | inactive | – | inactive
